Assay [1] has as its target Nuclear receptor coactivator 3 (Homo sapiens) (UniProt Q9Y6Q9). The experiment in a line: NCOA3 GAL4-fusion reporter inhibition – cell-based, luminescence, quadruplicate, confirmation (AID 588792).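 Further: 0% = DMSO treated cells and 100% = gossypol at 36 µM.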 As to conditions: HEK293 GAL4-SRC3 luciferase reporter, at 3.6 µM, hits give high values.
In assay [2] the test system is transactivating tegument protein VP16 (Human herpesvirus 1), Gal4-VP16 luciferase reporter. The assay can be described thus: repression of VP16-driven luciferase reporter – cell-based, luminescence, high throughput, counter-screen for SRC3 inhibitor project (AID 588794; in the data active means inhibition above about 30%). The following applies: mammalian cells, at 3.6 µM, hits give high values. Background: Reporter assays use an easily measured gene product as a stand-in for the process of interest.

The test system of assay [3] is transactivating tegument protein VP16 (Human herpesvirus 1). The experiment in a line: compounds suppressing VP16-driven luciferase signal – cell-based, luminescence, single concentration, counter-screen for SRC2 inhibitor project (AID 652007; in the data active means inhibition above about 36%). As to conditions: cell-based VP16 transactivation luciferase reporter, at 8.9 µM, hits give high values.
Assay [4] concerns the target Nuclear receptor coactivator 2 (Homo sapiens) (UniProt Q15596). The experiment in a line: inhibition of GAL4-SRC2 driven luciferase expression – cell-based, luminescence, HEK293, triplicate, confirmation (AID 652008;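 active means mean inhibition above 46.5%, the solvent-only control mean plus 3 SD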;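 further: 0% = DMSO-treated cells and 100% = Gossypol at 36 µM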). As to conditions: HEK293 GAL4-SRC2 luciferase reporter, at 8.9 µM, hits give high values.
The nature of assay [5]: StAR promoter reporter inhibitors, counter-screen for LRH-1 inverse agonist project, cell-based, luminescence, high throughput (AID 651611; in the data active means inhibition above about 28%). As to conditions: StAR promoter luciferase reporter counterscreen, at 3.6 µM, hits give high values. (In general: Counterscreens check selectivity or assay interference.)
The target in assay [6] is Nuclear receptor subfamily 5 group A member 2 (Homo sapiens) (UniProt O00482). The experiment in a line: NR5A2 activity suppression in reporter cells – cell-based, luminescence, confirmation (AID 651613; in the data active means inhibition above about 42%;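 further: HEK293T cells co-transfected with LRH-1 and StAR promoter luciferase reporter; 0% = vehicle wells and 100% = parental cells lacking receptor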). The following applies: cell-based LRH-1 luciferase reporter, inverse agonism; at 3.6 µM; hits give high values.
For assay [7], the target named is Steroidogenic factor 1 (Homo sapiens) (UniProt Q13285). The assay can be described thus: inverse agonism at SF1 nuclear receptor – cell-based, luminescence, high throughput, counter-screen for LRH-1 inverse agonist project (AID 651614; in the data active means inhibition above about 44%;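 further: cells cotransfected with StAR promoter reporter and SF1 expression vector; 0% = vehicle on cells with receptor and 100% = vehicle on cells lacking receptor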). As to conditions: cell-based SF1 luciferase reporter, at 3.6 µM, hits give high values.
Assay [8] can be described thus: compounds suppressing VP16-driven luciferase signal – cell-based, luminescence, high throughput, counter-screen for LRH-1 inverse agonist project (AID 651615; in the data active means inhibition above about 33%). As to conditions: Gal4-VP16 luciferase reporter cells, at 3.6 µM, hits give high values.
Assay [9] concerns the target Nuclear receptor coactivator 1 (Homo sapiens) (UniProt Q15788). The assay can be described thus: NCOA1 GAL4-fusion reporter inhibition – cell-based, luminescence, quadruplicate, confirmation (AID 588820;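 active means mean inhibition above 46.68%, the untreated control wells mean plus 3 SD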;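 further: 0% = DMSO wells and 100% = gossypol 36 µM treated wells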). As to conditions: HEK293 GAL4-SRC1 luciferase reporter, at 3.6 µM, hits give high values.
The nature of assay [10]: repression of VP16-driven luciferase reporter – cell-based, luminescence, high throughput, counter-screen for SRC1 inhibitor project (AID 588824; in the data active means inhibition above about 25%). As to conditions: cell-based VP16 transactivation luciferase luminescence; at 3.6 µM; hits give high values.
The target of assay [11] is Receptor-interacting serine/threonine-protein kinase 2 (Homo sapiens) (UniProt O43353). The experiment in a line: inhibitors of RIPK2 association with NOD2 – fluorescence, CHO cells, BLA complementation, triplicate, confirmation (AID 624370;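 active means mean inhibition across replicates above a set limit taken from the earlier primary screen, cut at about 21% in these data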;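 further: 0% = DMSO-only wells and the high end = clavulanate BLA-blocked wells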). As to conditions: CCF4 FRET, at 4.98 µM, hits give high values.
A short description of assay [12]: BLA reporter readout interference – cell-based, CHO-K1 CMV-bla, CCF4 FRET, fluorescence, artefact control for NOD2-RIPK2 interaction inhibitor project, confirmation (AID 624371;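 active means mean inhibition above the low-control mean inhibition plus three low-control SD, cut at about 11% in these data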;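 further: 0% = DMSO only wells and 100% = clavulanate high control wells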). The following applies: CCF4 FRET ratio, counterscreen, at 4.98 µM, hits give high values.
In assay [13] the target is Photoreceptor-specific nuclear receptor (Homo sapiens) (UniProt Q9Y5X4). The experiment in a line: retest of NR2E3-NCOR disrupting agonists – cell-based, luminescence, CHO-S two-hybrid, confirmation (AID 624378;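 active means average inhibition above a cutoff equal to the mean inhibition of all tested compounds plus one SD, cut at about 70% in these data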;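 further: 0% = DMSO in NR2E3 cells and 100% = DMSO in cells lacking NR2E3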). As to conditions: CHO-S mammalian two-hybrid NR2E3-NCOR, luciferase luminescence; at 3.98 µM; hits give high values.
Assay [14] in a line: nonselective effects on VP16 transactivation – cell-based, luminescence, CHO-S, high throughput, counter-screen for NR2E3 agonist project, confirmation (AID 624379;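 active means mean inhibition above a cutoff equal to the average over all tested compounds plus one standard deviation, cut at about 70% in these data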;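 further: luciferase from a UAS reporter driven by GAL4-VP16 transactivation; 0% = DMSO with VP16-transfected cells and 100% = DMSO with cells lacking VP16; higher means less reporter light so more repression of VP16 activity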). As to conditions: CHO-S GAL4-VP16 luciferase reporter, at 3.98 µM, hits give high values.

Molecules are shown by their SMILES. “And” between values parts separate entries of the source, which are not always exact repeats. Identical values can stand only once. Unmarked numbers belong to inactive results. The list shows a part of the results. The source made the active and inactive calls.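 How the source made its calls, unless noted: active means mean inhibition over 43.08%, the solvent-only control mean plus 3 SD; inactive means the rest.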

Chain of Nuclear receptor coactivator 2 (Homo sapiens) (Q15596 whole entry, looked up, the tested form may be a part): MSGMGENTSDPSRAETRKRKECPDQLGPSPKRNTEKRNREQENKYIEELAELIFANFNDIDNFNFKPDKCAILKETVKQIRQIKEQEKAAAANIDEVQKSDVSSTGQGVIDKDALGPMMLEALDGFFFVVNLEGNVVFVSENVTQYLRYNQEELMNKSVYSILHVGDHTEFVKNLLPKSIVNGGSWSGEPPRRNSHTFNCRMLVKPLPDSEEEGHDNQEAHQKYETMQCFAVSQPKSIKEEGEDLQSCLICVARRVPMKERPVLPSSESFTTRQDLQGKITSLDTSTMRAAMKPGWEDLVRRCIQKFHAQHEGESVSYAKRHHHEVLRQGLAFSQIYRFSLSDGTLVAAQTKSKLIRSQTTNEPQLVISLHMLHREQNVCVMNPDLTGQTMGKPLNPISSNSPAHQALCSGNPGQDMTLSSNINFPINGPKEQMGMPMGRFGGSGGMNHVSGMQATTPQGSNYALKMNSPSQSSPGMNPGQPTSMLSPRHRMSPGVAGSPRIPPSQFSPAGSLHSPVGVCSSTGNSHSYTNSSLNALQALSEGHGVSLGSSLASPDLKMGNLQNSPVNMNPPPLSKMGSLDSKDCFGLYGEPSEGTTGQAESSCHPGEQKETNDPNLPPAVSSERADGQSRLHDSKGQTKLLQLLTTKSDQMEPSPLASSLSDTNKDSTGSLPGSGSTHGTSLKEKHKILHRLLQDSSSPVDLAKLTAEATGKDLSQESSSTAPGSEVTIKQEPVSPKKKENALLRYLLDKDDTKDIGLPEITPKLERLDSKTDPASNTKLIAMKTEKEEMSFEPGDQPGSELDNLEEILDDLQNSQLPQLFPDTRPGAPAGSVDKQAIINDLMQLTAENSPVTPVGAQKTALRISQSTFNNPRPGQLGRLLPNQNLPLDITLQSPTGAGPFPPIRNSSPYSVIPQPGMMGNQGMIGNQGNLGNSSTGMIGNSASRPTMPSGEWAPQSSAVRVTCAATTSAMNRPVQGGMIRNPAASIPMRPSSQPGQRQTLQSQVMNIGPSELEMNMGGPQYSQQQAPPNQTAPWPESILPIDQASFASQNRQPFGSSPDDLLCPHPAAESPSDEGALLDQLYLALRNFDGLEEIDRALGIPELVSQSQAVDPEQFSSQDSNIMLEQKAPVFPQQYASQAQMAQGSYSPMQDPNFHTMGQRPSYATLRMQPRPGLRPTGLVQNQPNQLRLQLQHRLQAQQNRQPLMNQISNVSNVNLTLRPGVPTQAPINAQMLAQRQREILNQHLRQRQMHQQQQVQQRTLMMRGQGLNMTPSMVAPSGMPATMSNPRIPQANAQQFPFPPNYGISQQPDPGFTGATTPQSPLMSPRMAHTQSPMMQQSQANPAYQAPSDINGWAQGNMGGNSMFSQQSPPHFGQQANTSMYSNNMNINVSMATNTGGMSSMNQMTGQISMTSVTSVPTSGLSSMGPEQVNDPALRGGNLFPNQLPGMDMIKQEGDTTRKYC
Chain of Nuclear receptor subfamily 5 group A member 2 (Homo sapiens) (O00482 whole entry, looked up): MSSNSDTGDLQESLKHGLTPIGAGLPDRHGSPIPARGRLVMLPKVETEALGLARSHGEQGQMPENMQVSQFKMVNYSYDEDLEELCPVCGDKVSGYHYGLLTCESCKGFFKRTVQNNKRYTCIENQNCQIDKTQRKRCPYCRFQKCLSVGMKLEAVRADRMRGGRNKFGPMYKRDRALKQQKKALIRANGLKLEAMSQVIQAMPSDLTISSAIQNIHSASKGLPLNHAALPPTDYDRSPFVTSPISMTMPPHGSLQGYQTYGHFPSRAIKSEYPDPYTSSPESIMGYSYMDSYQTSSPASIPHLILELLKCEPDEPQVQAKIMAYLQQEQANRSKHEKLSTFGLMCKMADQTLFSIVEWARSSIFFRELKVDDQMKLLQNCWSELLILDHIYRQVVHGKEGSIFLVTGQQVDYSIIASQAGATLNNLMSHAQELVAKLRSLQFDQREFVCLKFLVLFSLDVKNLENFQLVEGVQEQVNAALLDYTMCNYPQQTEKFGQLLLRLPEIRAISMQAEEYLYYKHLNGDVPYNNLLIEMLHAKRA
Chain of Nuclear receptor coactivator 1 (Homo sapiens) (Q15788 whole entry, looked up, the tested form may be a part): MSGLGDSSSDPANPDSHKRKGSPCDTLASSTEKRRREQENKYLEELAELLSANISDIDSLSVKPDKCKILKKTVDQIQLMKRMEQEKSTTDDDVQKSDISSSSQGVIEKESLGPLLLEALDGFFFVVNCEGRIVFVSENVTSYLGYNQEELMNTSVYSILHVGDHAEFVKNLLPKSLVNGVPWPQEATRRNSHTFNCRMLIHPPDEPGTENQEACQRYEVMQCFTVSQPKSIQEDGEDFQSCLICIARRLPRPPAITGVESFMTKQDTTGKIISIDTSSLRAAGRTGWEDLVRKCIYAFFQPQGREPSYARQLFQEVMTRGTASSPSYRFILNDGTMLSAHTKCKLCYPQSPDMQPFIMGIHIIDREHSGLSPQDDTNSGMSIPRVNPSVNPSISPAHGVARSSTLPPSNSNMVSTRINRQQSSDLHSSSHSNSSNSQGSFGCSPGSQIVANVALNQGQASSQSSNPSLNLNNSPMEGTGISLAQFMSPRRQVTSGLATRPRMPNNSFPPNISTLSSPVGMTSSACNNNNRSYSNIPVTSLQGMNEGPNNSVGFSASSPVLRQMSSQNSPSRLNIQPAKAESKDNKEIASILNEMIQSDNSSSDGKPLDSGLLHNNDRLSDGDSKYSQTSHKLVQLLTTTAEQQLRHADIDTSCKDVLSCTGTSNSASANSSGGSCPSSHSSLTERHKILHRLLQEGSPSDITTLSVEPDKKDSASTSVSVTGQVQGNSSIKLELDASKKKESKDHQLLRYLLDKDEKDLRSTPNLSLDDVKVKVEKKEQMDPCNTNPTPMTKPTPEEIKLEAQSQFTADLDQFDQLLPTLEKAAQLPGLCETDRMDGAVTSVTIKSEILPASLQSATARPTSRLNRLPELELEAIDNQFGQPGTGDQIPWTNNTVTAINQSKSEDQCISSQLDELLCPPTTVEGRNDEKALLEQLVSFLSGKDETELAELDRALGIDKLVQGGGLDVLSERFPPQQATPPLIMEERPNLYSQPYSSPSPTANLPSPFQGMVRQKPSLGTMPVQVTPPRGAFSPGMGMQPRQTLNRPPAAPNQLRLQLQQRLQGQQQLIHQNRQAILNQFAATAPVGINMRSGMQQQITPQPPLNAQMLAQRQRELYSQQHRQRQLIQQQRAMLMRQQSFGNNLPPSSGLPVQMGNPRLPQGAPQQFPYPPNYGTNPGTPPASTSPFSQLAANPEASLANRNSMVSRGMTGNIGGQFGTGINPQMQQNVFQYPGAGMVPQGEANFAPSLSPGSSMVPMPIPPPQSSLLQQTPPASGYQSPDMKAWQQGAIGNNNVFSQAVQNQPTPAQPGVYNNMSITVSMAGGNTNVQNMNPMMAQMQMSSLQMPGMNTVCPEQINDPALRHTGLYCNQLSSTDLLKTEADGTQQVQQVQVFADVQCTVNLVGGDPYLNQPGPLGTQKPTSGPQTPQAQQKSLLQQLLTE
Chain of Nuclear receptor coactivator 3 (Homo sapiens) (Q9Y6Q9 whole entry, looked up, the tested form may be a part): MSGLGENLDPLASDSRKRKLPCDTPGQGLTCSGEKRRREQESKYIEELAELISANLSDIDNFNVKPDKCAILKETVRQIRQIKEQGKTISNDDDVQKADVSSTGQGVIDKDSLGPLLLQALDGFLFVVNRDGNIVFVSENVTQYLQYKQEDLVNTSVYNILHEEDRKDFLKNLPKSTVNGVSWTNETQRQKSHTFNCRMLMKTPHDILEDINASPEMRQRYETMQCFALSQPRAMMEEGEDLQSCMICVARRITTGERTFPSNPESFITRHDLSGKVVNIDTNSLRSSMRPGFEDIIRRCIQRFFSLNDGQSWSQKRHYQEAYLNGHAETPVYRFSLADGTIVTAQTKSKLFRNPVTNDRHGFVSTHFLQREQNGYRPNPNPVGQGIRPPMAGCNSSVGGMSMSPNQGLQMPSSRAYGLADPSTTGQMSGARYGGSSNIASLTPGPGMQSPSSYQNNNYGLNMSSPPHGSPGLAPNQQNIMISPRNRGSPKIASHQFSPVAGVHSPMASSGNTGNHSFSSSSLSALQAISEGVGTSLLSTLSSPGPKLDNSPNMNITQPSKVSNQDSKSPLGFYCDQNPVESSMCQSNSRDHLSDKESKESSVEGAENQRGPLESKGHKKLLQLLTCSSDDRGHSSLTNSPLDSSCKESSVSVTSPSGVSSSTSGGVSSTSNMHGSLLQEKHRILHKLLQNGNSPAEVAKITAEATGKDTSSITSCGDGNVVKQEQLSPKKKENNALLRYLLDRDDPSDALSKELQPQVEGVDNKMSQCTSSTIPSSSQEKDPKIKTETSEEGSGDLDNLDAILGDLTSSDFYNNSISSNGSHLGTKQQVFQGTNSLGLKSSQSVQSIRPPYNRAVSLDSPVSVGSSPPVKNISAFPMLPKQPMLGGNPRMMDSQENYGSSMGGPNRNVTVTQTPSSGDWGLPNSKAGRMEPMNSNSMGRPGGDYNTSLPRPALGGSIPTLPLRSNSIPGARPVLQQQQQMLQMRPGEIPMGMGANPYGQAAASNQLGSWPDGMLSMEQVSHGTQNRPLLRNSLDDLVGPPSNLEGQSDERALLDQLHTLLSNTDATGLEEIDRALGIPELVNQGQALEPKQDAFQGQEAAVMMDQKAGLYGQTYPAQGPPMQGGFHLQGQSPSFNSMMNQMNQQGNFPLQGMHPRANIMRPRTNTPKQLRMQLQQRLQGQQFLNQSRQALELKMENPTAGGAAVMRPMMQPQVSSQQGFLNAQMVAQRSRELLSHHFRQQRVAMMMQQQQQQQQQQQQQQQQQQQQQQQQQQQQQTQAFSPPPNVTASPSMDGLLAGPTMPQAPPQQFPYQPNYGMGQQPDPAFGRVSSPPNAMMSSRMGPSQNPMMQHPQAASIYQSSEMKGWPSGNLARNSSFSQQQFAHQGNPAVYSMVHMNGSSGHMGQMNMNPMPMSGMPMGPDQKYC

For `CN1C2CCC1/C(=C/c1ccccn1)C(=O)/C2=C\c1ccccn1`, the inhibition (in general, the relative decrease from the control value, in per cent) was -0.02% in assay [1], 80.8% (active) in assay [2], 75% (active) in assay [3] and 70.9% (active) in assay [4].

As for `c1ccc(-c2[nH]c(-c3ccccc3)[n+](CC3CO3)c2-c2ccccc2)cc1` (stereo unspecified), the inhibition was 13.4% in [1], -0.66% in [2], 22.1% in assay [3] and 30.2% in assay [4].

In the case of `CC1CCC/C=C/C2CC(O)CC2C(O)/C=C/C(=O)O1` (stereo unspecified), the inhibition in [1] was 64.7% (active); in assay [2], 75% (active); in assay [5] it was 78.9% (active); in [6], 86.7% (active); in [7], 80.8% (active); in [8], 74.8% (active).

With `C[C@H]1CCC/C=C/[C@@H]2C[C@H](O)C[C@H]2[C@H](O)/C=C/C(=O)O1`, the inhibition in [1] is 70% (active) and 66.5% (active); in [2], 76.2% (active) and 77.2% (active); in assay [5], 77.6% (active) and 82% (active); in [6], 82.1% (active) and 88.7% (active); in [7], 75% (active) and 80.4% (active); in [8], 78.7% (active) and 78.3% (active).

On to `CNC(=O)c1cccn(Cc2ccc(C(F)(F)F)cc2)c1=O`, for which the inhibition in assay [1] is 30.3%; in [2] it was -34.3%; in assay [5], 47.7% (active); in assay [6], 65.9% (active); in assay [7], 54.3% (active); in assay [8], -78.8%.

With `CCCCC(CC)COCCCN=Cc1c(O)[nH]c(=S)[nH]c1=O` (stereo unspecified), the inhibition in [9] is 29.9%; in [10], 17.5%.

As for `CCCOC(=O)c1ccc(-[n+]2c(-c3ccccc3)cc(-c3ccccc3)cc2-c2ccccc2)cc1`, the inhibition in [1] was 44.1% (active); in [2] it was 65.5% (active); in [5], 64.9% (active); in assay [6], 110% (active); in assay [7], 88.8% (active); in assay [8] it was 96.6% (active). Moreover, the inhibition in assay [3] was 31.1%; in [4], 31.8%.

Turning to `CCCCn1nnnc1C(CCSC)N1CCC(n2c(=O)[nH]c3ccccc32)CC1` (stereo unspecified), the inhibition in assay [9] was -63.4%; in assay [10], 6.98%.

Regarding `CC(C)(O)/C=C/C(=O)C(C)(O)C1C(O)CC2(C)C3CC=C4C(C=C(O)C(=O)C4(C)C)C3(C)C(=O)CC12C` (stereo unspecified), the inhibition in [1] was 70.1% (active); in [2] it was 74% (active); in assay [5], 66% (active); in assay [6], 79.3% (active); in assay [7], 78.9% (active); in assay [8], 86.1% (active). For the same compound, the results for the inhibition in [3] and in assay [4] were 62.2% (active) and 96.5% (active), respectively.

`C1=NCCc2c1[nH]c1ccccc21`: the inhibition was 27.8% in assay [1]; -13.4% in assay [2]; 14.4% in assay [5]; 50.2% (active) in [6]; 44.8% (active) in assay [7]; -11.6% in assay [8].

Turning to `COC(=O)C[C@]1(C(=O)OC)CN(C#N)N(c2ccc(Cl)cc2)C12c1ccccc1-c1ccccc12`, the inhibition is 17.7% in assay [1]; 63.2% (active) in [2]; 34.7% (active) in assay [5]; 61.1% (active) in [6]; 58.2% (active) in [7]; 69.2% (active) in assay [8].

`COc1cc2nc(CN3CC=C(c4ccccc4)CC3)[nH]c(=O)c2cc1OC`: the inhibition in [1] was 37.9%; in [2] it was 39.7% (active); in assay [5], 72.7% (active); in [6], 97.1% (active); in [7] it was 77.1% (active); in [8], 73.8% (active). Further, the inhibition was -4.49% in assay [3] and 24.4% in assay [4].

`COc1ccc(-n2nnnc2C(c2ccccc2)N2CCC(n3c(=O)[nH]c4ccccc43)CC2)cc1` (stereo unspecified): the inhibition in assay [9] is -22.4%; in [10] it was 5.11%.

Turning to `COC(=O)c1ccc(NC(=O)CSc2nc3ccc(N4C(=O)C5C6C=CC(C6)C5C4=O)cc3s2)cc1` (stereo unspecified), the inhibition was -22.8% in assay [1], -0.23% in [2], 24.8% in assay [3] and -3.51% in assay [4].

On to `CC(=O)c1cn(Cc2ccccc2F)c2ccccc12`, for which the inhibition was -1.96% in assay [9] and 35.7% (active) in assay [10].

Consider `Cc1cccc(-n2c(C)nc3ccccc3c2=O)c1C`, for which the inhibition was 2% in [9] and 9.3% in [10].

In the case of `COc1ccc(CN2Cc3cnnn3-c3ccccc3C2C#N)cc1` (stereo unspecified), the inhibition is 62.8% (active) in assay [1], 56.2% (active) in assay [2], 51.6% (active) in assay [3] and 49.8% (active) in assay [4].

As for `COc1cccc2cc(-c3cc(=O)oc4ccc(OC(=O)N(C)C)cc34)oc12`, the figures for the inhibition in assay [9] and in [10] were -17.6% and -14.6%, respectively.

Consider `CC(C)CNc1c2c(nc3ccccc13)CCC2`, for which the inhibition in [9] is 7.81%; in assay [10] it was 17.3%.

Take `CC(=O)OC1C2(CC3N4C(=O)C5(CO)SSC4(CC31O)C(=O)N5C)OC(C)C(C)(C)C2=O` (stereo unspecified): the inhibition in assay [1] was 95.9% (active); in assay [2], 94.1% (active); in [11], 41.9% (active); in assay [12], 0.4%; in assay [13], 98.8% (active); in assay [14], 99.1% (active). For the same compound, the inhibition in assay [5] is 96.3% (active); in assay [6], 110% (active); in [7], 98.4% (active); in assay [8], 97.4% (active).

`COc1ccc(-n2nnnc2C(c2cccs2)N2CCC(n3c(=O)[nH]c4ccccc43)CC2)cc1` (stereo unspecified): the inhibition in assay [9] is -25.6%; in assay [10], -13.5%.

The values are drawn from PubChem BioAssay.
